Article PMC7826789 (International Journal of Molecular Sciences, 2021)

Tested on: CAMK1G
Conditions: Compound Concentration (nM):1000
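Also: KINOMEscan scanMAX binding as percent activity remaining versus control; lower means stronger binding.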

Percent Control, inactive:
O=C(Nc1n[nH]c2nc(-c3ccc(O)cc3)c(Br)cc12)C1CC1 [SB-725317] 100%
COc1cccc(-c2c[nH]c3c(N/N=C/c4ccncc4)ncnc23)c1 [GW814408X] 97%
Cl.O=C(O[C@H]1CN[C@H](C#Cc2cc3ncnc(Nc4ccc5c(cnn5Cc5ccccc5)c4)c3s2)C1)N1CCOCC1 [GSK200398A] 100%
CCS(=O)(=O)c1ccc(OC)c(Nc2ncc(-c3cccc(OC)c3)o2)c1 [GW580509X] 100%
COc1ccc2cc(-c3c(-c4ccncc4)nc(-c4ccc(S(C)(=O)=O)cc4C)n3C)ccc2c1 [SB-633825] 83%
COc1ccc(COc2ccc(Cc3cnc(N)nc3N)cc2OC)cc1 [GW632580X] 96%
C[C@@H](Oc1cc(-n2cnc3ccc(OC4CCN(C)CC4)cc32)sc1C(N)=O)c1ccccc1Cl [GSK579289A] 81%
CCS(=O)(=O)c1ccc(OC)c(Nc2ncc(-c3cccc(F)c3)o2)c1 [GW621970X] 100%
COc1cc(N2CCN(C(C)C)CC2)ccc1Nc1nc(Nc2ccc(F)cc2C(=O)NC[C@@H](O)CO)c2cc[nH]c2n1 [GSK1392956A] 75%
COc1cc2ncn(-c3cc(O[C@H](C)c4ccccc4Cl)c(C(N)=O)s3)c2cc1OC [GSK237701A] 93%
Cl.O=C(Nc1ccc(Oc2ccc3[nH]c(NC(=O)c4ccccc4)nc3c2)cc1)Nc1cc(C(F)(F)F)ccc1F [GW709042A] 100%
COc1cc(C)c(N(C)C(=O)CN(C)C)cc1Nc1nc(Nc2cccc(F)c2C(N)=O)c2cc[nH]c2n1 [GSK2219385] 95%
CCc1ccc(Oc2nccc(-c3c(-c4ccc(F)cc4)ncn3C3CCNCC3)n2)cc1 [SB-242719] 100%
CC1=C(C(=O)Nc2ccc3[nH]ncc3c2)C(c2ccc3ccccc3c2)CC(=O)N1 (stereo not shown) [GSK270822A] 91%
Nc1ncnc2occ(-c3ccc(NC(=O)Nc4cc(C(F)(F)F)ccc4F)cc3)c12 [GW770249X] 94%
O=C1Nc2ccc(C(=O)c3ccco3)cc2C1=Cc1cc(Cl)c(O)c(Cl)c1 [GW406108X] 77%
COc1ccc2[nH]c3c4[nH]c5ccc(OC)cc5c4c4c(c3c2c1)C(=O)NC4=O [GW296115X] 76%
CN(C)CCNC(=O)Nc1ccc(N(C)c2ccnc(Nc3ccc(CS(C)(=O)=O)cc3)n2)cc1.Cl [GW830900A] 100%
Cl.c1ccc(Cc2nc3ccc(Nc4ncnc5ccccc45)cc3[nH]2)cc1 [GR269666A] 100%
COc1ccc2c(-c3ccnc(Nc4cccc(OC(F)(F)F)c4)n3)cnn2n1 [GW810372X] 100%
COc1cccc(-n2ncc3c(N/N=C/c4ccncc4)ncnc32)c1 [GW784752X] 100%
COc1cc(/C=N/Nc2ncnc3[nH]ncc23)ccc1O [GW578748X] 100%
NS(=O)(=O)c1ccc(N/N=C2\C(=O)Nc3ccc(C(=O)NCCc4c[nH]cn4)cc32)cc1 [GW300660X] 100%
NS(=O)(=O)c1ccc(N/N=C2\C(=O)Nc3ccc(-c4cnco4)cc32)cc1 [GW276655] 85%
NS(=O)(=O)c1ccc(Nc2ncc(-c3ccccc3)o2)cc1 [GW572399X] 100%
C/C(Nc1ccc(S(N)(=O)=O)cc1)=C1/C(=O)Nc2ccccc21 [GW335962X] 86%
Cl.O=S1CCN(Cc2ccc(-c3ccc4ncnc(Nc5ccc(OCc6ccccc6)c(F)c5)c4c3)o2)CC1 [GW576924A] 100%
CN(C)c1cc2c(Nc3ccc4c(cnn4Cc4ccccc4)c3)ncnc2cn1 [GW282974X] 91%
CCn1c(-c2nonc2N)nc2c(C#CC(C)(C)O)nc(OCCNC)cc21.Cl [GSK949675] 100%
CC(C)COC(=O)c1ccc2c(c1)/C(=C/Nc1ccc(S(N)(=O)=O)cc1)C(=O)N2 [GW416981X] 100%
CC1=C(C(=O)Nc2ccc3[nH]ncc3c2)C(c2ccc(Cl)c(Cl)c2)CC(=O)N1 (stereo not shown) [GSK299115A] 100%
NS(=O)(=O)c1ccc(N/N=C2\C(=O)Nc3ccc(Cl)cc32)cc1 [GW280670X] 100%
COc1cc(C=NNc2ncnc3c2cnn3-c2ccccc2)ccc1O [GW513184X] 100%
COc1cc2ncnc(Nc3ccc4c(cnn4Cc4ccccc4)c3)c2cc1OC.Cl [GW282449A] 100%
COC(=O)Nc1nc2ccc(Oc3ccc(NC(=O)Nc4cc(C(F)(F)F)ccc4F)cc3)cc2s1.Cl [GW693917A] 100%
NS(=O)(=O)c1ccc(N/N=C2\C(=O)Nc3ccc(C(=O)NCc4ccncc4)cc32)cc1 [GW300657X] 88%
Cl.O=C(Nc1ccc(Oc2ccc3[nH]c(NC(=O)c4ccco4)nc3c2)cc1)Nc1cc(C(F)(F)F)ccc1F [GW683134A] 100%
COc1ccccc1-c1cc(/C=C2\C(=O)Nc3ncc(Br)cc32)cc(Br)c1O [GW442130X] 100%
CN1CCN(C(=O)c2ccc(NC(=O)Nc3ccc(N(C)c4ccnc(Nc5ccc(CS(C)(=O)=O)cc5)n4)cc3)cc2)CC1.Cl [GW830263A] 88%
Cc1cc(O)cc(C)c1/C=C/c1cncc(C(N)=O)c1 [GW435821X] 100%
